Among the data in PubChem BioAssay (NCI) are growth values, retold here.

About 83,000 compounds went through this panel and 20% of them were active in at least one assay; those are over-represented in the sample as a whole.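 Growth was measured after 48 h exposure to one concentration of compound in 96-well plates. Values under 10 count as active.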 Values without a mark were called inactive. Activity calls are given as the source filed them.

The test system of the experiment is OVCAR-5 ovarian. As to the kind of experiment: NCI-60 one-dose screen, 48 h (100 = growth as untreated, 0 = no growth, -100 = all killed). The settings on record: 10 µM unless noted.
As for `Nc1nc(N)c2c(n1)NC1(C=C(O)c3ccccc31)C1=C(N2)c2ccccc2C1=O` (stereo not given), the growth is 116%.

For `COc1ccc(CCN2C(=O)/C(=C/c3ccc(C4Oc5ccccc5C5CC(c6cccc(OC)c6)=NN54)cc3)SC2=S)cc1` (stereo not given), the growth is 99.9%.

For the compound `O=C(Nc1ccc(N2CCNCC2)cc1)c1[nH]ncc1Nc1cc(Oc2ccccc2)ncn1`, the growth is -26.4% (active).

On to `O=C(CCc1nnc2sc(Cc3ccccc3Cl)nn12)c1nc2ncccc2[nH]1`, for which the growth is 93.3%.

As for `O=NN(Cc1cccnc1)C(=O)NC1CCCCC1`, the growth is 97.4%.

Turning to `CN(C)/C=C1\SC(=Nc2ccc(Cl)cc2)NC1=O`, the growth was 96%.

For the compound `CCOC(=O)c1cc2c(n1Cc1ccccc1)-c1oncc1CCC2`, the growth was 101%.

For `O=C(c1ccccc1)N(C(=S)NCCc1ccc(Cl)cc1)c1ccccc1`, the growth is 91.2%.

Regarding `COc1cccc(/C=C/C(=O)c2c(C)nc3ccccc3c2/C=C/c2ccccc2)c1OC`, the growth was 36.4%.

As to `CCOC(=O)c1cc2c(n1Cc1cccc(OC)c1)-c1oncc1CCC2`, the growth was 72.8%.

Consider `COc1ccc(OC)c(NC(=O)/C(C#N)=C/c2ccco2)c1`, for which the growth was 115%.

In the case of `CCc1ccc(CNCC(O)c2ccccc2)cc1` (stereo not given), the growth is 76.1%.

In the case of `CC/C=C\C[C@H](O)C/C=C1/C(=O)C=C[C@@H]1C/C=C\CCCC(=O)OCCS(=O)(=O)c1ccccc1`, the growth is 121%.

As for `O=C1c2cc(Br)ccc2Oc2cc([N+](=O)[O-])ccc2N1c1ccc(I)cc1F`, the growth is 97.7%.

In the case of `COc1ccc(/C=C/C(=O)c2c(C)nc3ccccc3c2/C=C/c2ccccc2)cc1O`, the growth is 17.2%.
